A number with no mark means an inactive call. Active and inactive are the calls of the source. Calls follow the shape of the dose curve; as a rule, active = well fitted curve in the direction sought with a large enough effect in the repeat runs; inconclusive = weak or mixed curves; inactive = flat fitted curve, though single readings scatter.
Experiment: qHTS assay to test for compound auto fluorescence at 535 nm (green) in HepG2 cell free culture (AID 720686)
Conditions: Cell-free medium, green autofluorescence 485/535 nm; series mostly up to 91.3 µM; fluorescence, % of fluorescein control: at the top concentration
% is scaled to controls: 0 for no effect and ±100 for the full control effect.

Structure (SMILES) | fluorescence, % of fluorescein control | Potency
COC(=O)c1ccc(I)cc1S(=O)(=O)NC(=O)Nc1nc(C)nc(OC)n1 | -0.0052% | –
CCCOC(C(=O)OC1CCN(C)CC1)(c1ccccc1)c1ccccc1 | 0.0939% [at 46 µM] | –
CCC(C)O (stereo not drawn) | 0.0166% [at 95.7 µM] | –
CCCCc1ncc(/C=C(\Cc2cccs2)C(=O)O)n1Cc1ccc(C(=O)O)cc1 | 0.0409% [at 46 µM] | –
CCCCNc1ccc(C(=O)OCCOCCOCCOCCOCCOCCOCCOCCOCCOC)cc1 | -0.018% [at 18.6 µM] | –
CC(C)Nc1ccc(NC(C)C)c2c1C(=O)c1ccccc1C2=O | -0.0264% [at 46 µM] | –
CC[N+]1(CC)CCC(=C(c2ccccc2)c2ccccc2)C1C (stereo not drawn) | 0.16% [at 46 µM] | –
CC(C)OC(=O)C(C)N(C(=O)c1ccccc1)c1ccc(F)c(Cl)c1 (stereo not drawn) | -0.0021% | –
Cc1cccc(C)c1NC(=O)CN(CC(=O)O)CC(=O)O | -0.0221% [at 46 µM] | –
OC(CN1CCC(Cc2ccc(F)cc2)CC1)c1ccc(Cl)cc1 (stereo not drawn) | -0.0005% [at 46 µM] | –
O=C(c1ccc(F)cc1)C1CCN(CCn2c(=S)[nH]c3ccccc3c2=O)CC1 | 0.0043% [at 46 µM] | –
CCCCC | – | inactive
CCCCCCCC#N | -0.0173% | –
O=[N+]([O-])c1ccc(NCCO)c(OCCO)c1 | -0.168% | –
C=CCOC(=O)CCC1CCCCC1 | -0.0341% | –
O=C(OCCCCCCOC(=O)c1ccccc1)c1ccccc1 | 0.0202% | –
C/C=C/C(=O)CC | -0.0146% [at 18.6 µM] | –
CCCCC(CC)COC(=O)CCCCCCCCC(=O)OCC(CC)CCCC (stereo not drawn) | -0.013% | –
CCOc1ccc(O)cc1 | -0.0744% | –

Structure (SMILES) | fluorescence, % of fluorescein control | Potency
CC[N+](C)(CC)CCOC(=O)C(O)(c1ccccc1)C1CCCCC1 (stereo not drawn) | 0.0414% [at 46 µM] | –
O=C(O)CC(=O)C(=O)O | 0.0764% | –
O=S(=O)(Oc1ccc(Cl)cc1)c1ccccc1 | 0.0826% | –
COC(C)OC | -0.09% | –
O=C(NCCO[N+](=O)[O-])c1cccnc1 | -0.0285% [at 46 µM] | –
CCN(CC)CCOC(=O)C(c1ccccc1)C1CCCCC1 (stereo not drawn) | -0.0117% [at 46 µM] | –
O=C1c2ccccc2S(=O)(=O)N1CCCCN1CCN(c2ncccn2)CC1 | -0.0379% [at 46 µM] | –
CC1OC(=O)C(C)OC1=O (stereo not drawn) | -0.0144% | –
C=CC(=O)OCCOc1ccccc1 | 0.0114% | –
CCC(Cl)CCC(Cl)C(Cl)CC(Cl)C(Cl)C(Cl)CCl (stereo not drawn) | -0.0787% | –
COc1ccc(C(=O)c2ccc(OC)cc2O)c(O)c1 | 0.0248% | –
Brc1c2ccccc2cc2ccccc12 | -0.0271% | –
O=C1C(O)=C(O)C(=O)C(O)=C1O | -0.0028% [at 46 µM] | –
CCCCC(CC)COC(=O)COc1ccc(Cl)cc1Cl (stereo not drawn) | -0.0571% [at 95.7 µM] | –
C[N+]1(CC2COC(c3ccccc3)(C3CCCCC3)O2)CCCCC1 (stereo not drawn) | 0.0656% [at 46 µM] | –
COc1ccc(C)cc1[N+](=O)[O-] | 0.0191% [at 95.7 µM] | –
CNC(=O)CN(CCN(CCN(CC(=O)[O-])CC(=O)NC)CC(=O)[O-])CC(=O)[O-].O.[Gd+3] | – | inactive
Cc1c(N)cccc1[N+](=O)[O-] | 1.3e-05% [at 95.7 µM] | –
c1cc(CCCc2ccncc2)ccn1 | 0.0545% | –

From PubChem BioAssay (Tox21)
